According to PubChem BioAssay:
Unmarked numbers belong to inactive results. Calls of active or inactive are those of the source.

assay: PSAC antagonists in infected red cells, primary screen, cell-based, P. falciparum Indochina, OD700, 2 h (AID 1155);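 further: lysis reports solute entry through the parasite surface anion channel PSAC; channel blockers reduce lysis of infected cells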; settings: P. falciparum Indochina infected erythrocytes, osmotic lysis OD700; higher = more signal, called active from +8 up or from −8 down

SMILES	z-score
CC(C)Cc1ccc(CN2CC[C@@H](NC(=O)Nc3ccccc3)C2)cc1	0.981
COC(=O)[C@@]1(Cc2ccc(F)cc2)[C@H]2c3cc(C(=O)N4CCCC4)n(CCN4CNCC4=O)c3C[C@H]2CN1C(=O)c1ccccc1	0.811
COC(=O)[C@@]1(Cc2ccccc2)[C@@H]2C(=CC(=O)[C@H]2CC(=O)C(=O)N(C)C)CN1C(=O)c1ccccc1	0.329
C=CCC(OC(C)=O)[C@@H]1[C@@H](N(Cc2ccc(-c3ccccc3)cc2)C(=O)Cc2ccc(F)cc2)c2cc(OCCCO)ccc2N1C(=O)Cc1ccc(OC)cc1 (stereo not given in full)	0.477
COc1ccc([Si](C)(C)[C@@H]2[C@@H](CCn3cc([C@H](O)c4ccccc4)nn3)O[C@]3(C(=O)N(Cc4ccc(N5CCC5=O)cc4)c4ccccc43)[C@H]2C)cc1	4.31
C=C(C)[C@@H]1CC=C(C(O)C2C=CC3C(=O)N(c4ccccc4)C(=O)C3N2Nc2ccccc2F)CC1 (stereo not given in full)	1.01
Cc1ccc(S[C@]2(C(=O)O)CC(=O)N(Cc3ccccc3Cl)[C@@H]2c2ccc(CO)cc2I)cc1	1.4
O=C1C2C=CC(C(O)c3ccccc3)N(Nc3ccccc3F)C2C(=O)N1c1ccccc1 (stereo not given)	1.21
[N-]=[N+]=NCc1ccccc1[C@@H]1OC(c2ccc(OCCCO)cc2)=N[C@]1(CCS(=O)(=O)c1ccccc1)C(=O)NCC(O)CO (stereo not given in full)	8.05 (active)
COC(=O)c1c(CC[C@@H](CO)NC(=O)N[C@H](Cn2cc(C3(O)CCCCC3)nn2)C(C)C)oc(C(C)=O)c1C(=O)OC	-0.141
O=C1C2C=CC(C(O)c3ccc(F)cc3)N(n3cnnc3)C2C(=O)N1Cc1ccccc1 (stereo not given)	-0.995
Cc1ccc(S[C@]2(C(=O)NCC(F)(F)F)CC(=O)N(Cc3ccccc3)[C@@H]2c2ccc(CO)cc2I)cc1	0.283
C=C(/C(=C/C[C@H](OC(C)=O)c1ccccc1OCCO)c1cc(C(=O)OC)ccc1OC)C(C)C	0.195
CC(C)N1C(=O)C[C@@](C(=O)NCCCN(C)C)(c2ccc([N+](=O)[O-])cc2)[C@H]1c1ccc(CO)cc1	1.1
COCCOC(=O)N1C(=O)[C@@]2(c3cc(C#Cc4ccc(OC)cc4)ccc31)[C@H](c1ccccc1OCCO)N1[C@H](c3ccccc3)[C@H](c3ccccc3)OC(=O)[C@H]1[C@@H]2C(=O)N1CCCCCCC1	0.57
O=C1NC(=O)C2C1C=CC(C(O)c1cccc3ccccc13)N2Nc1ccc(Cl)cc1Cl (stereo not given)	0.994
C=CCNC(=O)[C@H]1[C@@H]2C(=O)O[C@@H](c3ccccc3)[C@@H](c3ccccc3)N2[C@@H](c2ccc(O)cc2)[C@]12C(=O)Nc1ccc(C#CC3(O)CCCCCC3)cc12	0.749
CCCC[C@@H]1C[C@H]1[C@@H](NC(=O)c1ccccc1)c1ccc(C(F)(F)F)cc1	0.0991

SMILES	z-score
NC(=O)N1C(=O)C2C(C1=O)C1C=C(CCCO)C2C(c2cccs2)N1Cc1cccc(OC(F)(F)F)c1 (stereo not given)	1.42
CCCC[C@@H]1C[C@H]1[C@@H](NC(=O)c1cccs1)c1ccc(C(F)(F)F)cc1	0.987
C=C(/C(=C/C[C@@H](OC(C)=O)c1cccc(OCCO)c1)c1cc(C(=O)OC)ccc1OC)C(C)C	1.6
CC(C)(C)OC(=O)CC[C@]1(C(=O)NCC(O)CO)N=C(c2ccc(OCCCO)cc2)O[C@H]1c1ccccc1 (stereo not given in full)	1.43
CC(C)(C)N1CC=CC23O[C@@H]4C=CCCOC(=O)C4[C@H]2C(=O)N(CCO)[C@@H]3C1=O (stereo not given in full)	0.884
COc1ccccc1CN1C(=O)c2ccccc2[C@](Cc2ccccc2I)(C(=O)NCC(F)(F)F)[C@@H]1c1ccc(CO)cc1	0.82
CCOC(=O)C[C@H]1[C@H](OC(=O)c2ccccc2-c2ccccc2)[C@@H](NC(=O)C2CCCCC2)c2cc(OCCCO)ccc2N1C(=O)Cc1ccc(OC)cc1	0.664
COC(=O)CCCCCCC(=O)Nc1ccc(NC(=O)CCCC[P+](c2ccccc2)(c2ccccc2)c2ccccc2)cc1	9.83 (active)
CN1C(=O)C2C=CC(C(O)COCc3ccccc3)N(N(c3ccccc3)c3ccccc3)C2C1=O (stereo not given)	1.49
O=C1O[C@H](c2ccccc2)[C@H](c2ccccc2)N2[C@H]1[C@@H](C(=O)O)[C@]1(C(=O)Nc3ccc(C#CC4=CCCCC4)cc31)[C@H]2c1ccc(O)cc1	-0.921
CCOc1cc(C(O)C2C=CC3C(=O)N(c4ccccc4)C(=O)C3N2Nc2ccc(C#N)cc2)ccc1O (stereo not given)	2.72
Cc1cc(C)cc(N2C(=O)CSC2c2cccc([N+](=O)[O-])c2)c1 (stereo not given)	-0.414
COCCOC(=O)N1C(=O)[C@@]2(c3cc(C#CC4(O)CCCCCC4)ccc31)[C@H](c1ccc(O)cc1)N1[C@H](c3ccccc3)[C@H](c3ccccc3)OC(=O)[C@H]1[C@@H]2C(=O)NC[C@H](O)c1ccccc1	0.487
C=CCN1C(=O)[C@@]2(CCS(=O)(=O)c3ccccc3)N=C(c3ccc(OCCCO)cc3)O[C@H]2c2ccccc21	25.2 (active)
CCOC(=O)C[C@H]1[C@H](OC(=O)c2cc3ccccc3oc2=O)[C@@H](NC(=O)c2ccc(-c3ccccc3)cc2)c2cc(OCCCO)ccc2N1C(=O)c1ccccc1	-1.44
CCCCO[C@H]1C[C@H]2C(I)=C[C@@H]1C(=O)[C@]21CO1	0.18
[N-]=[N+]=NCc1ccccc1[C@H]1OC(c2ccc(OCCCO)cc2)=N[C@@]1(CCS(=O)(=O)c1ccccc1)C(=O)N1CCCCC1	9.69 (active)
